We go through 60 molecules from ChEMBL document CHEMBL3988442, “University of Dundee, Small-Polar-MMV Screening Library” (2021).

Molecules are shown by their SMILES. The whole screen tested about 85,000 compounds, of which about 440 (0.52%) showed an effect of 50% or more. The sample holds strong results, similar compounds and a random draw of the others, so the mix is not that of the screen.

The nature of this test: In vitro enzyme assay to detect hydrolysis of chlorophenol red-beta-D-[…] directly proportional to the number of Toxoplasma stably expressing beta-galactosidase. The class given is functional, organism-based, Toxoplasma gondii. The arrangement: scale not given: in the data most compounds retested in dose-response had high values.

For the molecule `Cc1ccc(C)c(NC(=O)CN2CCC(O)CC2)c1`, the “Percent Effect” value (50 µM) was -4.783%.
Take `CCOC(=O)NC1CCC(NC(=O)C2CCC2)CC1` (stereo not given): under “50 µM”, the “Percent Effect” value was 0.5853%.
Consider `Cc1cc(NC(=O)COC(=O)c2cccc(F)c2)[nH]n1`, for which, under “50 µM”, the “Percent Effect” value came out at 3.257%.
For `CN1CCC(CNC(=O)CCc2cccs2)C1` (stereo not given), the “Percent Effect” value (50 µM) stood at -16.97%.
As for `Cc1n[nH]c(C)c1C(NC(N)=O)c1ccccc1` (stereo not given), under “50 µM”, the “Percent Effect” value is on record as 2.289%.
On to `CC(C)OCc1nc(C(C)N)no1` (stereo not given), for which the “Percent Effect” value (50 µM) is recorded as -1.581%.
On the same count and under the same terms, for `Cn1nc(C(=O)N2CCOCC2)c(Br)c1C(F)(F)F` the value was 24.28%; for `O=C1COc2ccc(NC(=O)c3ccccc3)cc2N1`, 3.882%.
Take `Cc1nc(C2(O)CCCNCC2)sc1CCOc1ccc(F)cc1.Cl` (stereo not given): for the setting “10 µM”, the “Percent Effect” value amounted to 11.11%.
With `CCCn1ncc(-c2ccnc(N[C@@H]3C[C@@H]4CC[C@H]3C4)n2)c1C`, under “10 µM”, the “Percent Effect” value stood at 55.29%.
With `CN(Cc1cc2cc(F)ccc2[nH]1)c1cc(C2CCCNC2)ncn1` (stereo not given), the “Percent Effect” value (10 µM) amounted to 38.81%.
For the molecule `CNc1cc(-c2cccc(OC)c2)[nH]n1`, the “Percent Effect” value (50 µM) is reported as 98.42%.
On to `CCCNCc1ccc(OCc2ccc3c(c2)OCCO3)cc1.Cl`, for which the “Percent Effect” value (10 µM) was 26.87%.
Turning to `Cc1ccc(CN2Cc3nnn(C)c3C(COCc3ccccc3)C2)s1.O=C(O)C(F)(F)F` (stereo not given), for the setting “10 µM”, the “Percent Effect” value was determined as 57.56%.
Consider `Cc1ccc(CN(C)C(=O)CSc2nncn2C)o1`, for which the “Percent Effect” value (50 µM) was 6.979%.
For the molecule `COc1ccc(C(=O)NCc2cnn(C)c2C)o1`, where the note is “50 µM”, the “Percent Effect” value was -4.523%.
As to `CCc1nccn1CCCNC(=O)Cc1nonc1C`, the “Percent Effect” value (50 µM) is on record as 3.782%.
In the case of `Cc1ccc(CN2CCC(N)C2=O)cc1` (stereo not given), where the note is “50 µM”, the “Percent Effect” value was 0.3266%.
As for `CCC(C)NC(=O)c1cnn(-c2ccccc2)c1` (stereo not given), the “Percent Effect” value (50 µM) was -7.328%.
Take `CC(C)CC(C)(N)CO` (stereo not given): the “Percent Effect” value (50 µM) is on record as -4.909%.
In the case of `CCc1nsc(N2CC(CO)C2)n1`, the “Percent Effect” value (50 µM) is listed as 7.559%.
Still for that read-out and setting: under `OC1(c2ccccc2Cl)CCNCC1` stands 6.16%; under `COc1ccc(CC(C)(C#N)NC(C)=O)cc1OC` (stereo not given), 14.61%.
`Cc1ccc(CNC(=O)C2(C)CCCCC(=O)N2)o1` (stereo not given): the “Percent Effect” value (50 µM) is 14.66%.
`O=C(CCOc1cccc(F)c1)N1CCCC(n2cncn2)C1` (stereo not given): the “Percent Effect” value (10 µM) was -5.343%.
In the case of `O=C(N[C@H]1CCCNC1)c1ccc(F)cc1F`, the “Percent Effect” value (50 µM) was -5.906%.
As to `COc1ccc(CS(=O)(=O)CC(=O)NCC2CC2)cc1F`, the “Percent Effect” value (10 µM) was 4.977%.
Consider `CCC(C)(CC)NC(=O)Nc1cnn(CCOC)c1`, for which the “Percent Effect” value (50 µM) is on record as -4.406%.
As to `CCOc1ccc(S(=O)(=O)N(C)Cc2cnn(CC)c2)cc1`, the “Percent Effect” value (10 µM) came out at 22.15%.
The same measure, in the same setting: under `Cc1cc(C)n(C2CN(CC(=O)N(C)Cc3ccc(C)o3)C2)n1` stands 1.659%.
For the molecule `Cc1cn2c(n1)C(CNCc1cnn3ccccc13)CCC2` (stereo not given), the “Percent Effect” value (10 µM) came out at -1.725%.
As to `NCc1nc(-c2ccccn2)no1`, the “Percent Effect” value (50 µM) turned out to be -15.18%.
Consider `CS(=O)(=O)NCc1ccc(CN2CCCC2=O)cc1`, for which the “Percent Effect” value (50 µM) is reported as 69.78%.
Regarding `NC(=O)OCCNC(=O)c1occc1Br`, the “Percent Effect” value (50 µM) came out at 5.554%.
Regarding `N#Cc1cccc(CS(=O)(=O)NC(Cc2ccccc2)C(N)=O)c1` (stereo not given), where the note is “10 µM”, the “Percent Effect” value is recorded as -7.673%.
As for `Cc1ocnc1CNC(=O)c1ccon1`, the “Percent Effect” value (50 µM) amounted to 99.22%.
Regarding `C[C@@H]1CN(C(=O)c2ccccc2C#N)C[C@]1(C)O`, the “Percent Effect” value (50 µM) is listed as 10.95%.
Consider `Cc1ccc(-c2cc(C(F)(F)F)nc(N3CCOCC3)n2)s1`, for which the “Percent Effect” value (10 µM) is reported as -3.229%.
In the case of `Cn1cc(CN(C(=O)c2ccc(O)c(Cl)c2)C2CC2)cn1`, the “Percent Effect” value (10 µM) was -12.14%.
On the same count and under the same terms, for `CC(C)n1nc2c(cc1=O)CN(c1ncnc3ccsc13)CC2` the value was 9.432%.
Regarding `c1ccc(COCc2nc(C3CCCNC3)no2)cc1` (stereo not given), the “Percent Effect” value (50 µM) is given as -2.705%.
In the case of `Cc1ccccc1C1(O)CCN(Cc2ncc[nH]2)C1` (stereo not given), the “Percent Effect” value (50 µM) is -4.711%.
`CN(CCOc1ccc(Cl)cc1)CCC(N)=O`: under “50 µM”, the “Percent Effect” value amounted to -5.352%.
Still for that read-out and setting: under `COCc1nc(CCN)no1` stands -5.41%; under `COCCCNC(=O)CN(C)c1ccccc1F`, 2.537%; under `COCCNC(=O)Nc1cc(Cl)ccc1OC`, 51.47%.
The same measure, in the same setting: for `Cc1noc(C(C)Nc2ccc3c(c2)CCC(=O)N3)n1` (stereo not given) the value was -14.26%.
On to `Cc1nnc(SCCNC(=O)CC2C=CS(=O)(=O)C2)s1` (stereo not given), for which the “Percent Effect” value (50 µM) was 45.65%.
With `N#Cc1ccc(CN2CCNC(=O)C2c2cccs2)cc1` (stereo not given), the “Percent Effect” value (10 µM) turned out to be 7.265%.
Turning to `O=C(NCCCN1CCCCC1)c1ccc(-n2ccc3ccccc32)s1`, where the note is “10 µM”, the “Percent Effect” value worked out at 79.49%.
For the molecule `CN(CC(=O)Nc1ccsc1)C1CCS(=O)(=O)C1` (stereo not given), where the note is “50 µM”, the “Percent Effect” value is on record as -6.022%.
Regarding `OC1(CNCCOCc2ccc(Cl)cc2)CCCNC1` (stereo not given), the “Percent Effect” value (50 µM) was found to be 57.1%.
In the case of `CCCC(C)C(=O)N1CCOCC1` (stereo not given), the “Percent Effect” value (50 µM) is on record as -3.427%.
With `Cn1nc(C(=O)NC2CCCC2)cc1NC(=O)C1CC1`, the “Percent Effect” value (10 µM) was -6.404%.
In the case of `CNC(=O)C1CNC1`, the “Percent Effect” value (50 µM) turned out to be 0.513%.
On to `Cc1ccc(CN(CCCn2ccnc2)Cc2c(F)cccc2F)s1.O=C(O)CC(O)(CC(=O)O)C(=O)O`, for which the “Percent Effect” value (10 µM) is on record as 36.95%.
`Cc1nn(C)c2c(=O)n(Cc3ccccc3)nnc12`: where the note is “10 µM”, the “Percent Effect” value came to 61.89%.
The same measure, in the same setting: under `O=S(=O)(NCCC(O)c1cccs1)c1ccccc1` (stereo not given) stands 0.7722%.
On to `CCNC(=O)N1CCC(NC(=O)c2ccc(C)o2)CC1`, for which, under “50 µM”, the “Percent Effect” value is -1.852%.
As to `CCNCc1ccc(OCc2ccc3c(c2)OCCO3)cc1.Cl`, the “Percent Effect” value (10 µM) worked out at 57.45%.
